# Bioassay records: PubChem, Sanford-Burnham Center for Chemical Genomics
# Rows were chosen to be rich in hits. Some 2.9% of all compounds tested hit in one or more screens of this group.
# H9c2 protect: protects H9c2 cardiomyocytes from peroxide injury | H2O2 injury protection, ATPLite, 2 h | actives 0.63% (n = 360,000) | protection from H2O2 cell death, % at 20 µM | AID 588492;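 active = compounds giving at least 50% protection of heart cells from peroxide-induced death in the single-dose screen, raw or plate-pattern-corrected value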;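 also: 0% = DMSO wells with peroxide and 100% = DMSO wells without peroxide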
# A3A deaminase: human APOBEC3A DNA deaminase inhibition | P31941 | recombinant A3A, FAM/TAMRA ssDNA deamination fluorescence | inhibition, % at 20 µM | actives 0.41% (n = 330,000) | AID 493011;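 active = at least 40% inhibition at 20 µM here, with at most 30% in a related deaminase screen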;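 also: plate controls were A3A with DMSO for no effect and wells lacking A3A enzyme for full effect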
# Target sequence (P31941 whole entry, looked up): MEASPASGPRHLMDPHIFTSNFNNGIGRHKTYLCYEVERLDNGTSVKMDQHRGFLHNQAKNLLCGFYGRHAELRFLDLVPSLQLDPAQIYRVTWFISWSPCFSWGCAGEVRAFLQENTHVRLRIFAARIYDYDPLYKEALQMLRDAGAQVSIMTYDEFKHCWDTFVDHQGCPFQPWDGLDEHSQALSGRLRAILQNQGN
# H9c2 TAG inh: triacylglycerol accumulation inhibition; H9c2 cells, Nile Red lipid (TAG) fluorescence; cells loaded with 200 µM oleic acid; inhibition, % at 12.5 µM; actives 0.66% (n = 230,000);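 active = pattern-corrected inhibition of lipid staining of at least 50% with the nuclear-stain viability signal not falling by more than 50%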;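 also: 0% = DMSO wells and 100% = triacsin C control wells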
# PfGluPho inh: PfG6PD (Plasmodium falciparum) enzyme inhibition | PfGluPho enzyme, NADPH resazurin-diaphorase fluorescence | inhibition, % at 20 µM | actives 0.78% (n = 350,000) | AID 504690;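 active = inhibition reaching at least a set limit at 20 µM in the primary screen, cut at about 59% in these data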;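 also: 0% = DMSO wells with substrate and 100% = DMSO wells lacking glucose-6-phosphate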
# APOBEC3G inh: blocks human APOBEC3G single-stranded DNA deamination. Q9HC16. recombinant A3G, ssDNA deamination FAM/TAMRA fluorescence. inhibition, % at 20 µM. actives 0.28% (n = 330,000). AID 493012;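 active = inhibition of at least 40% at 20 µM, with no more than 30% in the related APOBEC3A deaminase screen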;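 also: plate controls were DMSO wells with A3G for no effect and wells lacking A3G enzyme for full effect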
# Target sequence (Q9HC16 whole entry, looked up): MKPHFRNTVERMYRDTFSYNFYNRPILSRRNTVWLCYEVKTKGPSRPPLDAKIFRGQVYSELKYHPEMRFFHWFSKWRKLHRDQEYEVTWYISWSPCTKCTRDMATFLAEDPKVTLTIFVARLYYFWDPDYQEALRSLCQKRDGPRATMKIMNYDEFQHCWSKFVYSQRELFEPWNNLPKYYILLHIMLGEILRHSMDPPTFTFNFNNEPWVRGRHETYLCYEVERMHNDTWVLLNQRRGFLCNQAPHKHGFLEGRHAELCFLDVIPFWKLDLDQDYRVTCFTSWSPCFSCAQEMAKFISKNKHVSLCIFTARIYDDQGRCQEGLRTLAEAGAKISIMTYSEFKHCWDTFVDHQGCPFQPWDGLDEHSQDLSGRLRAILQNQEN
# NadD inh: inhibitors of Staphylococcus aureus NadD. purified NadD enzyme, colorimetric absorbance read-out. inhibition, % at 20 µM. actives 0.78% (n = 360,000); in the data active = inhibition above about 26%
# NadD conf: NadD (S. aureus) inhibition, single concentration confirmation. shares compounds with NadD inh. purified S. aureus NadD, colorimetric enzyme assay. inhibition, % at 20 µM. actives 13% (n = 2,000). AID 624309; in the data active = inhibition mostly above about 42%, no sharp cut-off; inactive = mostly below about 42%
# * marks the source's active call; other numbers are inactive results; / = no result given.
SMILES,H9c2 protect,A3A deaminase,H9c2 TAG inh,PfGluPho inh,APOBEC3G inh,NadD inh,NadD conf
Cc1ccc(NC(=O)CSc2nnnn2C2CC2)cc1S(=O)(=O)N1CCOCC1,4,3,-15,6,-9,-2,/
CC1CCN(C(=O)CSc2ccc(-c3cccc([N+](=O)[O-])c3)nn2)CC1,10,-6,-3,6,-3,-2,/
O=[N+]([O-])c1cccc(-c2n[nH]c(=S)n2Cc2ccccc2)c1,6,-7,/,20,29,8,/
COc1cccc(/C=N/n2c(=S)n(C)c3cc(C)c(C)cc32)c1OC,-13,-6,11,21,-7,20,/
CCCCNC(=O)C1(C)CCC(=O)N1CCc1c[nH]c2ccccc12 (stereo unspecified),3,/,/,/,/,-2,/
CC1(c2ccccc2)CC(C)(C)N2C(=O)C3(C(C#N)=C(N)Oc4cc(O)ccc43)c3cccc1c32 (stereo unspecified),-18,-9,/,12,-7,5,/
O=C(NCCCN1CCOCC1)C(=O)NCc1ccccc1Cl,-2,-7,20,7,-3,0,/
COc1ccc(N(C)S(=O)(=O)c2cccc(C(=O)OCC(=O)N3CC(C)CC(C)C3)c2)cc1 (stereo unspecified),-12,-5,-7,-5,-8,-4,/
CCCc1cc2c(=O)c(-c3nc4ccccc4s3)c(COCC(=O)O)oc2cc1O,-2,/,5,2,/,30*,30
COc1ccc(OC)c(-c2nnc(SCC(=O)NC3CCCCC3)o2)c1,-13,-2,16,-9,-8,-2,/
CN(C)c1ccc(/C=N\NC(=S)SCN2C(=O)C3CCC(C)(C2=O)C3(C)C)cc1 (stereo unspecified),10,1,12,8,13,29*,17
Cc1ccc2nc(NNC(=O)c3ccc(S(=O)(=O)N4CCc5ccccc5C4)cc3)sc2c1,38,-3,19,-28,-9,59*,56*
CCOc1ccc(N(CC(=O)Nc2cccc(Br)c2)S(C)(=O)=O)cc1,-11,3,-2,8,-5,-9,/
N#Cc1nc(-c2ccc(OCc3ccc(Cl)cc3)cc2)oc1NCCCn1ccnc1,-3,-6,7,4,-6,30*,7
O=C(NC(=S)Nc1ccc2oc(-c3cccnc3)nc2c1)c1cccc(Cl)c1,-1,-2,-3,-2,-3,0,/
CC(C)C[C@H]1CNC(=S)N1C[C@H]1CCCN1C[C@H](CC(C)C)N1C[C@H](Cc2ccc(O)cc2)N(CC2CCCCC2)C1=S,/,/,/,/,/,41*,11
Cc1cccc(N(C(=O)c2snc(C(N)=O)c2N)C(C(=O)NCC2CCCO2)c2ccc(N(C)C)cc2)c1C (stereo unspecified),14,-5,/,2,-5,2,/
Nc1c(C(=O)c2ccccc2)sc2snc(SCC(=O)c3ccccc3)c12,26,-6,2,26,4,37*,3
Cc1ccc2nc(N3C(=O)C(O)=C(C(=O)c4ccco4)C3c3ccc(C)o3)sc2c1 (stereo unspecified),-4,10,/,18,0,26*,35
COc1cc2cc(Oc3ccc4ccc(=O)oc4c3)c(=O)oc2cc1O[C@@H]1O[C@H](CO)[C@@H](O)[C@H](O)[C@H]1O,3,16,-5,2,18,3,/
Cc1ccc2nc(N/N=C\c3ccc([N+](=O)[O-])o3)nc(-c3ccccc3)c2c1,37,10,3,9,-1,37*,11
COc1cc2c(cc1OC)CN(C(=O)COc1ccccc1[N+](=O)[O-])CC2,7,-2,/,10,-5,-12,/
CCN(CC(=O)N1CCC(C(N)=O)CC1)S(=O)(=O)c1ccc(Cl)cc1,-1,-4,4,-4,6,-8,/
O=C(N/N=C/c1cccc(F)c1)c1cc(-c2ccco2)nc2ccccc12,-15,93,1,15,81,52*,81*
CCOC(=O)C1CCN(C(c2cc3ccc(C)c(C)c3[nH]c2=O)c2nnnn2C2CCCCC2)CC1 (stereo unspecified),0,0,/,-11,-4,7,/
SMILES,H9c2 protect,A3A deaminase,H9c2 TAG inh,PfGluPho inh,APOBEC3G inh,NadD inh,NadD conf
CC(CCc1ccc(O)cc1)NCc1ccc(Br)cc1 (stereo unspecified),-2,-4,/,-6,10,-2,/
Cc1ccccc1C(=O)Nc1sc2c(c1C(=O)O)CCC2,2,-3,-3,8,-8,-5,/
C/C(CC1CC(COCC(C)C)OC1=O)=N\Nc1nc(-c2ccccc2)cs1 (stereo unspecified),0,1,/,17,1,28*,13
Cn1c(NCCc2ccncc2)nc2cc(-c3cccc(C(F)(F)F)c3)sc2c1=O,0,/,29,/,/,-8,/
Cc1onc(-c2c(Cl)cccc2Cl)c1C(=O)NC(=S)Nc1sc2c(c1C(N)=O)CCC(C)C2 (stereo unspecified),0,-2,15,-13,-7,31*,3
O=C(NC(Cc1c[nH]c2ccccc12)C(=O)N/N=C/c1ccc(Cl)cc1)c1cccs1 (stereo unspecified),4,-1,-17,17,-8,31*,35
COc1cc2c(cc1NC(=O)C(C)OC(=O)c1ccc(S(=O)(=O)Nc3ccccc3Cl)cc1)oc1ccccc12 (stereo unspecified),-14,-2,/,-19,-10,32*,2
O=C1CNC(=O)/C(=C/c2ccco2)N1,-1,4,-17,-3,-5,-2,/
O=C(NCCN1CCOCC1)c1ccc2c(c1)N(Cc1ccccc1F)C(=O)c1ccccc1S2,8,-10,-7,9,-9,-11,/
O=C(c1cc(-c2ccccc2Cl)nc2ccccc12)N1CCN(c2ccccc2O)CC1,21,-3,-2,12,-9,10,/
CCOC(=O)c1sc(NC(=O)c2cc(-c3ccccc3C)nc3ccccc23)c(C#N)c1C,-29,1,-1,44,9,48*,29
S=C1NC2(CCCCC2)Nc2ccccc21,8,-2,-19,17,-12,-6,/
